Reference: PubChem BioAssay (EPA / NIEHS)
Results filed as inconclusive are left out. The source made the active and inactive calls. How the source made its calls: active means hit-call score of the fitted dose curve at least 0.9, where 1 is the maximum; inconclusive means response in the unintended direction; inactive means score below 0.9.

Key:
[1] = target: guinea pig Leukotriene D4 Receptor (LTD4), CYSLTR1 (gene 100135514) (UniProt Q2NNR5); experiment: NVS_GPCR_gLTD4: NovaScreen (NVS) G Protein-Coupled Receptor Assay for guinea pig Leukotriene D4 Receptor (LTD4) (AID 2283248)
Sequence of guinea pig Leukotriene D4 Receptor (LTD4), CYSLTR1 (gene 100135514) (Q2NNR5 whole entry, looked up): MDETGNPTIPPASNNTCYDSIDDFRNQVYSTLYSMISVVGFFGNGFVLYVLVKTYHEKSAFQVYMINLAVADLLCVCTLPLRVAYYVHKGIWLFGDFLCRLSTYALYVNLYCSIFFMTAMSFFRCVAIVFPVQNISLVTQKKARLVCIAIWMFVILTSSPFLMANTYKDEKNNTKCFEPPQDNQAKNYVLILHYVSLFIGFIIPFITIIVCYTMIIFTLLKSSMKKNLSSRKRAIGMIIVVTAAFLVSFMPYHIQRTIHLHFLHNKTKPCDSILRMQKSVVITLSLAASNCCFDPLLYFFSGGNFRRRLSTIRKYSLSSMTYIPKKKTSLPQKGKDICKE
How it was run: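 Radioligand displacement on guinea pig lung membranes, 1 h incubation, filtration and scintillation counting; DMSO as negative control. Duplicate 25 uM primary screen, then singleton concentration-response up to 50 uM.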

[2] = target: rat Thyrotropin Releasing Hormone Receptor (TRH), Trhr (gene 25570) (UniProt Q01717); experiment: NVS_GPCR_rTRH: NovaScreen (NVS) G Protein-Coupled Receptor Assay for rat Thyrotropin Releasing Hormone Receptor (TRH) (AID 2283329);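 further: hit means lower bound tracer signal versus DMSO baseline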
Sequence of rat Thyrotropin Releasing Hormone Receptor (TRH), Trhr (gene 25570) (Q01717 whole entry, looked up): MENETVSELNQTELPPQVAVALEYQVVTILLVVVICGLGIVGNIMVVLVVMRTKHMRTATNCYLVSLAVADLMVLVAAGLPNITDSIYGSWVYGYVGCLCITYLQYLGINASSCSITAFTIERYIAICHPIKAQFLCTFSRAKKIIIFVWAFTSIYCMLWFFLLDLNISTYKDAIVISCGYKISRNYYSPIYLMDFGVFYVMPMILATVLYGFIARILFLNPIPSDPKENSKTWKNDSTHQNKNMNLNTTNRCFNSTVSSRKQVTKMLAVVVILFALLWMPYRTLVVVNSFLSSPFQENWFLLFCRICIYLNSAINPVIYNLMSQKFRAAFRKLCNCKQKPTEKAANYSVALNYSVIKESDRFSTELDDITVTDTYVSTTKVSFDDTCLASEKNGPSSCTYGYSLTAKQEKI
How it was run: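 Competitive radioligand binding on rat forebrain membrane preparations, with filtration and scintillation readout after 4 h. Primary testing in duplicate at 25 uM; actives confirmed in concentration-response. DMSO defined baseline.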

[3] = NVS_IC_rCaBTZCHL: NovaScreen (NVS) Ion Channel Assay for Calcium Channel, Type L, Benzothiazepine Site (CaBTZCHL) (AID 2283337)
How it was run: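 Radioligand displacement at the benzothiazepine site using rat cortical membranes; bound label measured by filtration and scintillation counting 1.5 h after dosing. Single-point 25 uM in duplicate, then concentration series; DMSO baseline.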

[4] = target: guinea pig Opioid, Kappa 1 Receptor (OpiateK), OPRK1 (gene 100135587) (UniProt P41144); experiment: NVS_GPCR_gOpiateK: NovaScreen (NVS) G Protein-Coupled Receptor Assay for guinea pig Opioid, Kappa 1 Receptor (OpiateK) (AID 2283252);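 further: radioligand displacement from kappa opioid receptor in guinea pig cerebellar membranes; active means reduced radioligand binding relative to DMSO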
Sequence of guinea pig Opioid, Kappa 1 Receptor (OpiateK), OPRK1 (gene 100135587) (P41144 whole entry, looked up): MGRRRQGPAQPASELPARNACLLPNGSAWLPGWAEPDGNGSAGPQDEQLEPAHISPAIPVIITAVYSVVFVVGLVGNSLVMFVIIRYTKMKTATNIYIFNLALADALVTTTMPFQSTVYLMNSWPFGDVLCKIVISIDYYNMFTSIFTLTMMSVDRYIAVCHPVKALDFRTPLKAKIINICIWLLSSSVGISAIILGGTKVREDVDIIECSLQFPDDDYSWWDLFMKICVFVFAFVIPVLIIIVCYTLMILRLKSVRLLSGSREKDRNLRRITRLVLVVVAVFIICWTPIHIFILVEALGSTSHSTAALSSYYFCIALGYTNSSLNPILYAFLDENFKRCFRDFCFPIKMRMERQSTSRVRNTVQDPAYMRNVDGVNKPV
How it was run: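 Guinea pig cerebellar membranes, radioligand displacement with filter-based scintillation counting, 2 h after dosing. Primary screen single concentration 25 uM in duplicate; actives retested in concentration series; loss of binding fitted versus DMSO.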

[5] = target: Muscarinic acetylcholine receptor M2 (Homo sapiens) (UniProt P08172); experiment: NVS_GPCR_hM2: NovaScreen (NVS) G Protein-Coupled Receptor Assay for human Muscarinic, M2 Receptor (AID 2283273)
Sequence of Muscarinic acetylcholine receptor M2 (Homo sapiens) (P08172 whole entry, looked up): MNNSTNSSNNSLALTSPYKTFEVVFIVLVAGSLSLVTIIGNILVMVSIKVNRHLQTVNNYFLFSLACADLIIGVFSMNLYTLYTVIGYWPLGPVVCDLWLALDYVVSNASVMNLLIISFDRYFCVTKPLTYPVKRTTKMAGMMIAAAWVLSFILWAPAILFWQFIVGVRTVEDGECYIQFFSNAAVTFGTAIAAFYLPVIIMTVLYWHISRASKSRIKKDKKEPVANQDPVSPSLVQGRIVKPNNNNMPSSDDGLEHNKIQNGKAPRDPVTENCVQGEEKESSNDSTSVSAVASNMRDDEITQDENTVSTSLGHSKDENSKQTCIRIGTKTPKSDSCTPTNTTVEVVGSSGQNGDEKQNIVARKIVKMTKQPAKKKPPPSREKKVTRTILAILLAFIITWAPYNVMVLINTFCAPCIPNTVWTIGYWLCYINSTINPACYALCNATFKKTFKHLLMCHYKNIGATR
How it was run: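 Radioligand displacement on human M2 receptor membranes from CHO cells, 1 h incubation, filtration with scintillation counting. Primary screen in duplicate at 25 uM; actives retested in concentration series; loss of signal fitted versus DMSO.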

[6] = target: rat Adrenergic Receptor, Alpha 2 (Adra2), Non-selective Binding, Adra2a (gene 25083) (UniProt P22909); experiment: NVS_GPCR_rAdra2_NonSelective: NovaScreen (NVS) G Protein-Coupled Receptor Assay for rat Adrenergic Receptor, Alpha 2 (Adra2), Non-selective Binding (AID 2283299)
Sequence of rat Adrenergic Receptor, Alpha 2 (Adra2), Non-selective Binding, Adra2a (gene 25083) (P22909 whole entry, looked up): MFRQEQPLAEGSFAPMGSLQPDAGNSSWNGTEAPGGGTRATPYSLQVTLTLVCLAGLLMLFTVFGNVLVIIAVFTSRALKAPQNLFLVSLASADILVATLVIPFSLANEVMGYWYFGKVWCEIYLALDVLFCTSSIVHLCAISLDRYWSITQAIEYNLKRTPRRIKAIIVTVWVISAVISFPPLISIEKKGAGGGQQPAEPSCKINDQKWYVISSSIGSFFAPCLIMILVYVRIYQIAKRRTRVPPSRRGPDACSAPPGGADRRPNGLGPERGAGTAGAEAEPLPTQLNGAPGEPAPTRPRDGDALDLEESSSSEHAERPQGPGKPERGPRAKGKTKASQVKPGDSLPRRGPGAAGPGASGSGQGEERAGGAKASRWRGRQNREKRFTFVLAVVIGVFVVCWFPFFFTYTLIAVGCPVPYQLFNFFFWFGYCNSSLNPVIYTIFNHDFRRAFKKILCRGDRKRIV
How it was run: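 Rat cortical membranes, radioligand competitive displacement read by filter-based scintillation counting 1.25 hours after dosing. Primary screen in duplicate at 25 uM; actives followed up in concentration series.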

[7] = target: human Endothelin Receptor Type A (ETA), EDNRA (gene 1909) (UniProt P25101); experiment: NVS_GPCR_hETA: NovaScreen (NVS) G Protein-Coupled Receptor Assay for human Endothelin Receptor Type A (ETA) (AID 2283265)
Sequence of human Endothelin Receptor Type A (ETA), EDNRA (gene 1909) (P25101 whole entry, looked up): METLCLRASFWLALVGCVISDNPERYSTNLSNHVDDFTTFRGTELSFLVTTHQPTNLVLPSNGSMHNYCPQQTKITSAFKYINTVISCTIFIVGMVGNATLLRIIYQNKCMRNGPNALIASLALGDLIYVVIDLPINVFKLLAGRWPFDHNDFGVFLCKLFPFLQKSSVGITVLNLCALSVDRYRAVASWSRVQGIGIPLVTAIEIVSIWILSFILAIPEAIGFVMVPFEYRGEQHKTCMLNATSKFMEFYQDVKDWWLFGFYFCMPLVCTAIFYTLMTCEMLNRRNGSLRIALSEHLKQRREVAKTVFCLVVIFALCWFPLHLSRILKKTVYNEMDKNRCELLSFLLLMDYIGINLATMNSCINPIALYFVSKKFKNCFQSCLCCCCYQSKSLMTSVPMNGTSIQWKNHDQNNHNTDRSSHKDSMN
How it was run: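 Cell-free radioligand displacement using SH-SY5Y-derived protein, 3 h incubation, filter-based scintillation counting. Primary screen in duplicate at 25 uM; actives then run in concentration-response up to 50 uM; loss of binding fitted versus DMSO.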

[8] = target: Muscarinic acetylcholine receptor M1 (Homo sapiens) (UniProt P11229); experiment: NVS_GPCR_hM1: NovaScreen (NVS) G Protein-Coupled Receptor Assay for human Muscarinic, M1 Receptor (AID 2283270)
How it was run: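 Cell-free radioligand displacement using membrane protein extracted from CHO cells, read by filter-based scintillation counting 1 h after dosing. Loss of bound signal fitted versus DMSO; primary screen single concentration 25 uM in duplicate, actives followed by concentration series.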

[9] = target: human Orphanin, Opioid Related Nociceptin Receptor 1 (ORL1), OPRL1 (gene 4987) (UniProt P41146); experiment: NVS_GPCR_hORL1: NovaScreen (NVS) G Protein-Coupled Receptor Assay for human Orphanin, Opioid Related Nociceptin Receptor 1 (ORL1) (AID 2283283)
Sequence of human Orphanin, Opioid Related Nociceptin Receptor 1 (ORL1), OPRL1 (gene 4987) (P41146 whole entry, looked up): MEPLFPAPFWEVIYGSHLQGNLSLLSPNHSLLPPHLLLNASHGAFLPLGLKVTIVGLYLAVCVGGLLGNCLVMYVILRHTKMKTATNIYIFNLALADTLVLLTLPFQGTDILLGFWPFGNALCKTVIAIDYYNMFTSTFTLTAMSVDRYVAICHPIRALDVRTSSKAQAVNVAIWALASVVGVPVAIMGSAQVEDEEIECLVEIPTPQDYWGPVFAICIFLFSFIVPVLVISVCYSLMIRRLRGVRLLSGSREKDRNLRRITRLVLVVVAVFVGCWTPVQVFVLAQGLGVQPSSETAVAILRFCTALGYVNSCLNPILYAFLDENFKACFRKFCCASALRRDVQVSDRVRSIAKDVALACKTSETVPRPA
How it was run: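 Filter-based radioligand displacement with receptor extracted from HEK293 cells, read 1 hour after dosing by scintillation counting. Duplicate single-point screen at 25 uM; qualifying chemicals then run in concentration-response to 50 uM, analysed relative to DMSO.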

[10] = target: bovine Estrogen Receptor (ER), ESR1 (gene 407238) (UniProt P49884); experiment: NVS_NR_bER: NovaScreen (NVS) Nuclear Receptor Binding Assay for bovine Estrogen Receptor (ER) (AID 2283345);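 further: actives lower the bound radioligand count which means they displace the ER ligand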
Sequence of bovine Estrogen Receptor (ER), ESR1 (gene 407238) (P49884 whole entry, looked up): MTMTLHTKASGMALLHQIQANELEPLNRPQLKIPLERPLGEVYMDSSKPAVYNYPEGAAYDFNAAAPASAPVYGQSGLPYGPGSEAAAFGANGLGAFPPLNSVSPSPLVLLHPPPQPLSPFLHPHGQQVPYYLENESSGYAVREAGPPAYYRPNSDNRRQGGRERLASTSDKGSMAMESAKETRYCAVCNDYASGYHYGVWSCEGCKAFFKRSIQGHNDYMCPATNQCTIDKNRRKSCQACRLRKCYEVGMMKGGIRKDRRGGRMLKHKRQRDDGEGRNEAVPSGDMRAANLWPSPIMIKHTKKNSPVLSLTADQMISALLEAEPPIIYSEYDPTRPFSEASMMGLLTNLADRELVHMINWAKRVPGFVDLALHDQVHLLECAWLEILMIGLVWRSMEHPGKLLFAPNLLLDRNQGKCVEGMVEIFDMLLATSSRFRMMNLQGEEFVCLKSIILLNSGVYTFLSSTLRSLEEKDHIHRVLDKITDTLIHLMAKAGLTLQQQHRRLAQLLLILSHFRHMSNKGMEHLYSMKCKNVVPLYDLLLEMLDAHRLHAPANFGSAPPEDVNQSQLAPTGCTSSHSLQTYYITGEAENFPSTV
How it was run: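 Displacement of a radioligand from estrogen receptor in bovine uterine membrane preparations; scintillation signal taken at 18 hours, DMSO as baseline. Single-concentration duplicates (25 uM) preceded concentration-response follow-up of actives.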

[11] = target: human Opioid Receptor Mu (Opiate Mu), OPRM1 (gene 4988) (UniProt P35372); experiment: NVS_GPCR_hOpiate_mu: NovaScreen (NVS) G Protein-Coupled Receptor Assay for human Opioid Receptor Mu (Opiate Mu) (AID 2283290);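 further: hits lower bound tracer signal versus DMSO meaning displacement of the ligand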
Sequence of human Opioid Receptor Mu (Opiate Mu), OPRM1 (gene 4988) (P35372 whole entry, looked up): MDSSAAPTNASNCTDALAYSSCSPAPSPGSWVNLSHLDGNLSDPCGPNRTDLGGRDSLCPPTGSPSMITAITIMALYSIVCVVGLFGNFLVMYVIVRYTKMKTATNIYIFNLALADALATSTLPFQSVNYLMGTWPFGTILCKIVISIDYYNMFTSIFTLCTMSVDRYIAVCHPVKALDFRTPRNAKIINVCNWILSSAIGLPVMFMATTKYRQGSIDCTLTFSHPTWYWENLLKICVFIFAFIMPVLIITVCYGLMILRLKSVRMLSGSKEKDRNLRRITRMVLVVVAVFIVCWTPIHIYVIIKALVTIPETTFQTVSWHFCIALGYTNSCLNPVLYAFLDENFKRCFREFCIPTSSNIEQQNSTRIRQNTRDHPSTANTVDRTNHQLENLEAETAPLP
How it was run: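 Primary screen in duplicate at 25 uM, with actives followed in concentration series. CHO-derived receptor membranes, cell-free; bound radioligand read by scintillation counting after filtration at 2.5 h, decrease scored against DMSO.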

[12] = target: human Androgen Receptor (AR), AR (gene 367) (UniProt P10275); experiment: NVS_NR_hAR: NovaScreen (NVS) Nuclear Receptor Binding Assay for human Androgen Receptor (AR) (AID 2283332)
Sequence of human Androgen Receptor (AR), AR (gene 367) (P10275 whole entry, looked up): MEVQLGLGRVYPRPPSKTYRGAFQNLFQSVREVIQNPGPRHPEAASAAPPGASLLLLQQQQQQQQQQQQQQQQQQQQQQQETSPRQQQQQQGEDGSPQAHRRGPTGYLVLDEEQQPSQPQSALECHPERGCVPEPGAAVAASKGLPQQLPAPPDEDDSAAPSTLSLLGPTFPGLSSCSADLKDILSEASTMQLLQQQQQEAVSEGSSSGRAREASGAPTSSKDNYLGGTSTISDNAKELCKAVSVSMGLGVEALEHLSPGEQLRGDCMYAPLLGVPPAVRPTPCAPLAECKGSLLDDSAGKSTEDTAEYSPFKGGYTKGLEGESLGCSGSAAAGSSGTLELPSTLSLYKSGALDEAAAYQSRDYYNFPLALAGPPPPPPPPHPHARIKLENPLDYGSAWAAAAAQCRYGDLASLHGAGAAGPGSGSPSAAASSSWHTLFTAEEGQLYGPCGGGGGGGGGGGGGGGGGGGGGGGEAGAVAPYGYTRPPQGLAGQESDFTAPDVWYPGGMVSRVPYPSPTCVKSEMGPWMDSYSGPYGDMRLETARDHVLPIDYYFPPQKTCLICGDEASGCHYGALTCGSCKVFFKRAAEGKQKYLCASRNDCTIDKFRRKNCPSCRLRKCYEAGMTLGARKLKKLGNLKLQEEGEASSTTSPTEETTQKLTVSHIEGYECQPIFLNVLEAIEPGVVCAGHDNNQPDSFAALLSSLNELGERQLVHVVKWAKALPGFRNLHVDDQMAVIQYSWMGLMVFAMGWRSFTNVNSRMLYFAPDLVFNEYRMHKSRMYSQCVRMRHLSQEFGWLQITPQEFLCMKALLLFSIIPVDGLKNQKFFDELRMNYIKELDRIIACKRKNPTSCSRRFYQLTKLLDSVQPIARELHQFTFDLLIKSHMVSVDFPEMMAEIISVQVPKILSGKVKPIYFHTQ
How it was run: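 LnCAP cell-free extract; radioligand displacement read by scintillation counting after 20 h. Primary screen single concentration 25 uM in duplicate, actives then run as concentration series; loss-of-signal fitted relative to DMSO baseline.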

[13] = target: human Peripheral-type Benzodiazepine Receptor (PBR), TSPO (gene 706) (UniProt P30536); experiment: NVS_MP_hPBR: NovaScreen (NVS) Membrane Protein Assay for human Peripheral-type Benzodiazepine Receptor (PBR) (AID 2283331);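 further: hits reduce radioligand binding relative to DMSO baseline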
Sequence of human Peripheral-type Benzodiazepine Receptor (PBR), TSPO (gene 706) (P30536 whole entry, looked up): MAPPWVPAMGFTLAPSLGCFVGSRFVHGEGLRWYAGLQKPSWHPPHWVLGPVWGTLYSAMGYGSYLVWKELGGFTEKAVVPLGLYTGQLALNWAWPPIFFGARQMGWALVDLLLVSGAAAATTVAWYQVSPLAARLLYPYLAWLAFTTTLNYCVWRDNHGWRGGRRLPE
How it was run: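 Radioligand displacement on human colonic cell membranes, 1 h incubation; bound radioactivity by filtration and scintillation counting. Primary screen in duplicate at 25 uM single concentration, actives followed up in concentration series; loss of binding versus DMSO.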

[14] = target: Sodium channel protein type 1 subunit alpha (Rattus norvegicus) (UniProt P04774); experiment: NVS_IC_rNaCh_site2: NovaScreen (NVS) Ion Channel Assay for rat Sodium Channel, Site 2 (NaCh) (AID 2283322);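 further: hit means loss of radioligand binding signal relative to DMSO so AC50 marks displacement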
How it was run: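 Membranes: rat forebrain. Format: competitive radioligand displacement, filter separation, scintillation readout, 1 h exposure. Primary screen in duplicate at 25 uM; actives retested in concentration series.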

[15] = target: rat Neonicotinoid receptor (NNR), Chrna7 (gene 25302) (UniProt Q05941); experiment: NVS_LGIC_rNNR_BungSens: NovaScreen (NVS) Ligand-Gated Ion Channel Assay for rat Neonicotinoid receptor (NNR) (AID 2283315)
How it was run: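 Radioligand displacement binding on rat cortical membranes, 2.5 h incubation, filtration and scintillation counting. Loss of specific binding fitted relative to DMSO.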

[16] = target: human Thromboxane A2 Receptor (TXA2), TBXA2R (gene 6915) (UniProt P21731); experiment: NVS_GPCR_hTXA2: NovaScreen (NVS) G Protein-Coupled Receptor Assay for human Thromboxane A2 Receptor (TXA2) (AID 2283282);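 further: actives reduce bound radioligand signal relative to DMSO baseline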
How it was run: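 Cell-free radioligand binding with human platelet-derived receptor; 1 h after dosing, filter-based scintillation counting, loss of signal vs DMSO. Primary screen in duplicate at 25 uM.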

O=C(c1ccccc1)c1ccc(O)cc1O
outcome [1]: inactive
outcome [2]: inactive
outcome [3]: inactive

C[C@]12CC[C@H]3C(=CCc4cc(O)ccc43)[C@@H]1CCC2=O
outcome [1]: inactive
outcome [2]: inactive

Cc1ccc(S(=O)(=O)C(I)I)cc1
outcome [4]: inactive

c1ccc(C[P+](c2ccccc2)(c2ccccc2)c2ccccc2)cc1
AC50 [4]: 1.98 µM (active)
AC50 [5]: 1.22 µM (active)
AC50 [6]: 17.8 µM (active)
AC50 [3]: 4.8 µM (active)

CCCCCCCCCCCCCC[P+](CCCC)(CCCC)CCCC
AC50 [7]: 6.26 µM (active)
AC50 [8]: 1.02 µM (active)
AC50 [9]: 6.46 µM (active)

CCCCCCCCn1sc(Cl)c(Cl)c1=O
outcome [7]: inactive
AC50 [9]: 16.5 µM (active)

Oc1ccc(C2(c3ccc(O)c(C4CCCCC4)c3)CCCCC2)cc1C1CCCCC1
AC50 [5]: 8.57 µM (active)

CC(C)(C)C(=O)C1C(=O)c2ccccc2C1=O
outcome [10]: inactive

C#CC(O)CCC (centres undefined)
AC50 [11]: 5.3 µM (active)
outcome [12]: inactive

CCCCCCCC/C=C\CCCCCCCC(=O)OCC(O)CO (centres undefined)
outcome [2]: inactive
AC50 [13]: 25 µM (active)

Cc1cc(O)c(C(C)(C)C)cc1C(C)(C)C
outcome [10]: inactive

CCN=c1cc2oc3cc(NCC)c(C)cc3c(-c3ccccc3C(=O)OCC)c-2cc1C
outcome [2]: inactive
AC50 [13]: 0.443 µM (active)
AC50 [10]: 8.97 µM (active)

CCCC(=O)OCC(COC(=O)CCC)OC(=O)CCC
outcome [14]: inactive
outcome [13]: inactive

CCCCOC(=O)[C@H](C)O
outcome [2]: inactive

O=c1cccc[nH]1
outcome [15]: inactive

Cc1cccc(C)n1
outcome [11]: inactive

CCCCCCCC/C=C\CCCCCCCC(=O)N(C)CC(=O)O
outcome [13]: inactive
outcome [10]: inactive

CCC(Cc1c(I)cc(I)c(N)c1I)C(=O)O (centres undefined)
outcome [2]: inactive
outcome [10]: inactive

COc1ccccc1C=O
outcome [14]: inactive

CC(C)(C)c1cc(Cc2cc(C(C)(C)C)c(O)c(C(C)(C)C)c2)cc(C(C)(C)C)c1O
outcome [2]: inactive

CCCCOC(=O)C(C)O (centres undefined)
outcome [2]: inactive

COCCOCCC[Si](C)(O[Si](C)(C)C)O[Si](C)(C)C
outcome [2]: inactive

CCN=C1C=CC(=C(c2ccc(N(CC)CC)cc2)c2ccc(N(CC)CC)cc2)c2ccccc21
outcome [2]: inactive
AC50 [13]: 0.0669 µM (active)

CCc1cc(Cc2cc(CC)c(N)c(CC)c2)cc(CC)c1N
outcome [10]: inactive

O=C1c2c(O)ccc(Nc3ccc(CCO)cc3)c2C(=O)c2c([N+](=O)[O-])ccc(O)c21
outcome [16]: inactive
AC50 [13]: 9.9 µM (active)
AC50 [12]: 13.8 µM (active)

CCCCCCCCCc1ccc(OCCO)cc1
AC50 [13]: 2.84 µM (active)
outcome [10]: inactive

CC(C)Nc1ccc(NC(C)C)c2c1C(=O)c1ccccc1C2=O
AC50 [13]: 3.66 µM (active)

O=C=NCc1cccc(CN=C=O)c1
outcome [14]: inactive
AC50 [13]: 4.21 µM (active)

Cc1ccc([N+](=O)[O-])c(C)c1
outcome [2]: inactive

CC(C)(C)c1cc(CCC(=O)NCCCCCCNC(=O)CCc2cc(C(C)(C)C)c(O)c(C(C)(C)C)c2)cc(C(C)(C)C)c1O
outcome [14]: inactive

CCCCCCCCCCCCC[N+](C)(C)Cc1ccccc1
AC50 [13]: 25.5 µM (active)
outcome [10]: inactive

Brc1ccccn1
outcome [14]: inactive
